The source of these data is PubChem BioAssay.

Activity calls are given as the source filed them.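 How the source made its calls, unless noted: active means visually confirmed hit in the image check and inhibition above 20%; inconclusive means visually confirmed hit but inhibition not above 20%; inactive means no visual hit in the image check.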

Test [1] is described as follows: inhibitors of TNFa-induced NFkB p65 translocation, primary screen, imaging, HUVEC, MLSMR starter and 10KST1 sets (AID 438;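 active means inhibition above 20% together with a positive visual image hit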;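 further: compound added about 3h40 before a 20 min TNFalpha stimulation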;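 on inhibition: signal is the nuclear over cytoplasmic p65 intensity ratio per well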). The following applies: HUVEC TNFa-induced p65 nuclear translocation; cell count: measured here: nuclei count (cytotoxicity indicator), at 2.08 µM; inhibition: at 2 µM, stronger effect = higher value, 0% TNFa-plus-vehicle, 100% no-TNFa wells.
Test [2] in a line: reduction of polyQ htt aggregates in cells – imaging, exon1htt(103Q)mCFP cells, high-content imaging, primary screen (AID 483;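 active means visual image review flags a hit and inhibition of aggregation exceeds 20%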;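 further: compound exposure lasted 3 days before fixation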;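 on nuclei count: percent of the per-plate median nuclei count of sample wells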). The following applies: exon1htt(103Q)mCFP cell line, aggregate imaging, at 2 µM; inhibition of aggregation: stronger effect = higher value; nuclei count: measured here: cell count, toxicity.
Test [3] can be described thus: endothelial E-selectin expression blockers – imaging, HUVEC, immunofluorescence, MLSMR starter and 10KST1 sets, primary screen (AID 487).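 On inhibition: signal is fraction of cell area covered by stained E-selectin grains.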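 On nuclei count: 100% = median nuclei count of all wells on the same plate.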 The settings on record: HUVEC TNFalpha-induced E-selectin immunofluorescence imaging, at 2 µM; inhibition: stronger effect = higher value; nuclei count: measured here: cell number, toxicity.
Test [4] concerns the target Voltage-gated potassium channel subunit beta-2 (Rattus norvegicus) (UniProt P62483). Description: inhibitors of rat Kvbeta2 reductase activity – biochemical, NADPH fluorescence, primary screen (AID 622;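 active means fluorescence slope higher than the sample average by over 3 SD, cut at about -0.22 in these data, passing the limit was not always enough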;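 further: slope of raw intensity against log time taken from 70 to 1610 s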). The settings on record: recombinant KvBeta, 4-cyanobenzaldehyde reduction, at 10 µM, stronger effect = higher value.
For test [5] the target is unchanged. Nature of the test: enhancers of rat Kvbeta2 NADPH turnover – biochemical, NADPH fluorescence, primary screen (AID 623;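 active means NADPH fluorescence slope more negative than the mean of all samples by about 3 SD, 99.7% confidence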;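 further: fluorescence intensity change per second fitted from 20 to 320 s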). The settings on record: Recombinant KvBeta, NADPH fluorescence decrease slope, 10 min; at 10 µM; stronger effect = lower value.
The target of test [6] is Alpha-2C adrenergic receptor (Homo sapiens) (UniProt P18825). Description: compounds altering alpha2C-coupled GIRK flux – cell-based, HEK293 alpha2C/GIRK1/2, thallium flux, primary screen (AID 624;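 active means fluorescence slope after compound addition differing from the mean of all screened samples at 99.7% confidence, in either direction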;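 further: slope of fluorescence ratio to pre-addition baseline per second over 15 to 24 s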). The following applies: thallium flux BTC fluorescence, at 10 µM, actives lie on both sides.
Alpha-2C adrenergic receptor (Homo sapiens), sequence (P18825 whole entry, looked up): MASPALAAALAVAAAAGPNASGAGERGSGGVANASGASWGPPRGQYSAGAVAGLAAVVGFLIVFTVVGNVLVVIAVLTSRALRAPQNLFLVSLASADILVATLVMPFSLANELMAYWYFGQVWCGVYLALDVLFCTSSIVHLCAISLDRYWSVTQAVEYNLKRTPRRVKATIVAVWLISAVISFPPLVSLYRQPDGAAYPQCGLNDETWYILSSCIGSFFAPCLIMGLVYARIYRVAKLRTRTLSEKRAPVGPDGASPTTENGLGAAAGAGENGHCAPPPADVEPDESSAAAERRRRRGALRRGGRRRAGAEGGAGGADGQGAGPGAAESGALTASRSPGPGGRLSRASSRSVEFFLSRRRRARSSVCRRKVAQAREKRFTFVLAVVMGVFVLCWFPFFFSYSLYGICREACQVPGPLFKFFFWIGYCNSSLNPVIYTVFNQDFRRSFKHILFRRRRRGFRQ
A short description of test [7]: blockers of RIG-like receptor reporter activation – cell-based, Sendai virus stimulus, luciferase, 10K MLSCN set, TLR/RLR signaling modifier project, primary screen (AID 602276;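 active means inhibition at or above 50% at 10 µM; inactive means inhibition below 50%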;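 further: firefly luciferase from ISG56 promoter only with Renilla not read in this screen; 0% = Sendai virus plus DMSO and 100% = medium plus DMSO without virus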). The following applies: HEK293 RL24 IRF3 luciferase reporter, at 10 µM, stronger effect = higher value. On the technique in general: Reporter assays use an easily measured gene product as a stand-in for the process of interest.

Test [8] is described as follows: TLR3 IRF3 reporter activation blockers – cell-based, poly I:C stimulus, luciferase, 10K MLSCN set, primary screen (AID 602277;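 active means inhibition of the reporter signal at or above 50%; inactive means inhibition below 50%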). The settings on record: HEK293-TLR3 RL24 IRF3 luciferase reporter, at 10 µM, stronger effect = higher value.

Voltage-gated potassium channel subunit beta-2 (Rattus norvegicus), sequence (P62483 whole entry, looked up): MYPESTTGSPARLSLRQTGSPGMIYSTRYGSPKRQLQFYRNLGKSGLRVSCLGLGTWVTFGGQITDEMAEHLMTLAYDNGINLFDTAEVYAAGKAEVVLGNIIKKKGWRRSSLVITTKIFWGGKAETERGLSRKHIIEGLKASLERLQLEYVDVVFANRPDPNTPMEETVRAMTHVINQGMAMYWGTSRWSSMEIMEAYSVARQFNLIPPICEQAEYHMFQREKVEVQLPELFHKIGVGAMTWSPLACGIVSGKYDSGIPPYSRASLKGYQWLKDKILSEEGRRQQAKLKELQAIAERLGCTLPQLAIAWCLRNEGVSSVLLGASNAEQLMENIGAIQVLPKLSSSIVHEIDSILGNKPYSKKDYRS

Broadly, the inhibition is the drop in the measured response relative to a control, in per cent. With `COc1ccc(CCNC(=O)c2cnn3ccccc23)c(OC)c1OC`, in test [1], the cell count was 779. The inhibition is -4.5% (inactive) in test [1], -59.3% (inactive) in test [3], 1.42% (inactive) in test [7] and -10.8% (inactive) in test [8]. For the same molecule, the inhibition of aggregation in test [2] is -37.7% (inactive). Also, the nuclei count in test [2] was determined as 108%; in test [3], 115%. In test [4], the fluorescence slope was -0.558 (inactive). The NADPH fluorescence slope in test [5] was -4.4e-06 (inactive). In addition, the slope in test [6] was 0.00687 (inactive).

Turning to `COC(=O)Cn1c2ccccc2c2nc(C)sc21`, the cell count in test [1] worked out at 350. The inhibition was 11.4% (inactive) in test [1], -59.3% (inactive) in test [3], -14.8% (inactive) in test [7] and -8.31% (inactive) in test [8]. Besides, in test [2], the inhibition of aggregation is -14.3% (inactive). In addition, the results for the nuclei count in test [2] and in test [3] were 106% and 125%, respectively. For the same molecule, in test [4], the fluorescence slope is -0.439 (inactive). Further, the NADPH fluorescence slope in test [5] is 7e-06 (inactive). For the same molecule, the slope in test [6] is 0.00472 (inactive).

With `CN1C(=S)SC(C)(NO)C1(C)C` (stereo not given), in test [1], the cell count was 446. Moreover, the inhibition in test [1] is 6.5% (inactive); in test [3] it was 2.9% (inactive); in test [7], 15.4% (inactive); in test [8], 16% (inactive). The inhibition of aggregation in test [2] was 7.3% (inactive). For the same molecule, the results for the nuclei count in test [2] and in test [3] were 78.4% and 107%, respectively. Besides, the fluorescence slope in test [4] is -0.479 (inactive). Moreover, in test [5], the NADPH fluorescence slope is -0.000139 (active). The slope in test [6] was 0.00444 (inactive).

Consider `Cc1cc(NC(=O)CSc2nccn2-c2ccc(Cl)cc2)no1`, for which, in test [1], the cell count was 505. Besides, the inhibition in test [1] was 4.2% (inactive); in test [3], -65.5% (inactive); in test [7], -5.68% (inactive); in test [8], -15.6% (inactive). Further, the inhibition of aggregation in test [2] was -6.1% (inactive). For the same molecule, the nuclei count in test [2] is 106%; in test [3], 120%. The fluorescence slope in test [4] is -0.554 (inactive). Moreover, the NADPH fluorescence slope in test [5] was -8.5e-06 (inactive). For the same molecule, the slope in test [6] was 0.00588 (inactive).

For the molecule `Cc1c(NC(=O)c2ccc(COc3ccc4ccccc4c3)o2)c(=O)n(-c2ccccc2)n1C`, the cell count in test [1] came out at 417. Moreover, the inhibition in test [1] is 2.2% (inactive); in test [3], -55.3% (inactive); in test [7], -13.4% (inactive); in test [8], -61.2% (inactive). In test [2], the inhibition of aggregation is 1.1% (inactive). Besides, the nuclei count in test [2] was found to be 101%; in test [3] it was 109%. For the same molecule, in test [4], the fluorescence slope is -0.598 (inactive). In test [5], the NADPH fluorescence slope was -2.6e-05 (inactive). For the same molecule, the slope in test [6] was 0.0029 (inactive).

Take `COCCCNC(=O)c1ccc(CS(=O)(=O)c2ccc(OC)cc2)o1`: in test [1], the cell count is 696. In addition, the inhibition in test [1] is -8.1% (inactive); in test [3], -54.8% (inactive); in test [7] it was 7.18% (inactive); in test [8] it was 13.8% (inactive). The inhibition of aggregation in test [2] is 5.6% (inactive). Besides, the nuclei count is 101% in test [2] and 115% in test [3]. The fluorescence slope in test [4] is -0.519 (inactive). In addition, the NADPH fluorescence slope in test [5] is -5.8e-05 (inactive). In addition, the slope in test [6] is 0.00615 (inactive).

In the case of `CCOc1ccc(S(=O)(=O)Nc2ccc(Cl)cn2)c(C)c1C`, in test [1], the cell count was determined as 536. Further, the inhibition in test [1] is -35.7% (inactive); in test [3], -43.3% (inactive); in test [7] it was 4.93% (inactive); in test [8] it was 26.8% (inactive). The inhibition of aggregation in test [2] was 20.2% (inactive). Further, the nuclei count in test [2] came to 87.4%; in test [3] it was 101%. In test [4], the fluorescence slope was -0.475 (inactive). Further, the NADPH fluorescence slope in test [5] is -3e-05 (inactive). The slope in test [6] was 0.00637 (inactive).

For the molecule `Cc1cc(OCC(=O)N2CCOCC2)cc2oc(=O)c3ccccc3c12`, in test [1], the cell count was determined as 352. Moreover, the inhibition was 6.7% (inactive) in test [1], 3.4% (inactive) in test [3], -4.13% (inactive) in test [7] and -8.03% (inactive) in test [8]. Besides, the inhibition of aggregation in test [2] is -9.5% (inactive). Further, the nuclei count in test [2] turned out to be 90.7%; in test [3], 124%. The fluorescence slope in test [4] was -0.329 (inactive). For the same molecule, the NADPH fluorescence slope in test [5] is 2.7e-05 (inactive). Further, in test [6], the slope is 0.00625 (inactive).

`Cc1nc(NC2=NCN(CCN3CCOCC3)CN2)nc2c(C)cccc12`: the cell count in test [1] stood at 417. Moreover, the inhibition was 4.5% (inactive) in test [1], -24.5% (inactive) in test [3], 23.8% (inactive) in test [7] and 41.1% (inactive) in test [8]. The inhibition of aggregation in test [2] is -1.2% (inactive). Also, the results for the nuclei count in test [2] and in test [3] were 72.4% and 108%, respectively. Besides, the fluorescence slope in test [4] is -0.419 (inactive). In addition, in test [5], the NADPH fluorescence slope is -3.7e-05 (inactive). Moreover, the slope in test [6] is 0.00391 (inactive).

`COC(=O)C1=CN(C(C)C)C=C(C(=O)OC)C1c1cc2c(cc1Br)OCO2`: in test [1], the cell count came out at 386. Further, the inhibition in test [1] is 8.1% (inactive); in test [3], -70.4% (inactive); in test [7], 5.71% (inactive); in test [8], 11% (inactive). The inhibition of aggregation in test [2] is 10.8% (inactive). Moreover, the results for the nuclei count in test [2] and in test [3] were 104% and 78.3%, respectively. Besides, the fluorescence slope in test [4] is -0.365 (inactive). Besides, the NADPH fluorescence slope in test [5] is 2e-05 (inactive). Moreover, the slope in test [6] is 0.00637 (inactive).
